# Hits are enriched below; roughly 10% of the tested compounds scored in any of these assays.
# p97 inhibitor: human p97 ATPase inhibition. 0.42% of 220,000 active. recombinant p97 ATPase, Kinase-Glo ATP luminescence, 3 h. AID 1481. inhibition, % at 8 µM; in the data active = inhibition above about 15%;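 also: 0% = DMSO vehicle and 100% = wells lacking enzyme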
# Target sequence (P55072 whole entry, looked up): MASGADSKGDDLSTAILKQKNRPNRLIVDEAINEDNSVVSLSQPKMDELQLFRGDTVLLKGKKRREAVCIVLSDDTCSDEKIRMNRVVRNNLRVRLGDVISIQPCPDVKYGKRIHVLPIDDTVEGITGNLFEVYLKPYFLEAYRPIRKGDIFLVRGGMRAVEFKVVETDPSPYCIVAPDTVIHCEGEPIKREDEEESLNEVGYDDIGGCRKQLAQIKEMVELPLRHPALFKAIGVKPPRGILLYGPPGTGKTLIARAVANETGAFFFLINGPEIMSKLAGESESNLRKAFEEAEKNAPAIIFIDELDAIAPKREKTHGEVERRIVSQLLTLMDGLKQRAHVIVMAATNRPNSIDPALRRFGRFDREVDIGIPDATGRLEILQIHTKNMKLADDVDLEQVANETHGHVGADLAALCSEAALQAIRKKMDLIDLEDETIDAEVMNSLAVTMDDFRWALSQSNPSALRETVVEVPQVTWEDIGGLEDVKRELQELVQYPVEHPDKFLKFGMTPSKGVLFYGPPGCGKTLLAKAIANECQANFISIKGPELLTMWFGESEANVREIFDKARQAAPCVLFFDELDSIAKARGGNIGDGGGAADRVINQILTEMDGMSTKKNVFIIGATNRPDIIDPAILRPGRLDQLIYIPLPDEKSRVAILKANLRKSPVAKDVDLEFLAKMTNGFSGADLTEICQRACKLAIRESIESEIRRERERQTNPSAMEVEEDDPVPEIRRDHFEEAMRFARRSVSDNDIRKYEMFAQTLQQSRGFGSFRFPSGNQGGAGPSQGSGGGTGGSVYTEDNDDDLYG
# Lmaj promast: Leishmania major promastigote growth inhibition; Leishmania major promastigotes, resazurin fluorescence viability; inhibition, % at 10 µM; 9% of 200,000 active; AID 1063; in the data active = inhibition above about 50%;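 also: promastigotes grown with compound for 44 hours at 28 °C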
# HCT116 bCat-KO: beta-catenin-lacking colon tumor cell growth suppression. HCT116 beta-catenin knockout viability, CellTiter-Glo, 60 h; stronger effect = lower value. viability, % at 10 µM. 1.5% of 140,000 active;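 active = viability at or under a set limit, the compound median less 4 SD, cut at about 6% in these data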;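 also: 0% = Hyamine 1622 control at 20 µM and 100% = untreated cell control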
# PTEN del growth: suppresses growth of cells with PTEN deletion; HCT116 PTEN-null viability, CellTiter-Glo, 60 h; stronger effect = lower value; viability, % at 10 µM; 1.2% of 140,000 active; AID 827;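 active = viability at or below a set limit, 4 SD under the median of all tested compounds, cut at about 3.7% in these data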;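 also: PTEN knockout HCT116 line with beta catenin targeted HCT116 as companion control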
# Insulin prom inh: TRM-6 insulin promoter activity inhibition | TRM-6 cells (human fetal islet line), insulin promoter-eGFP reporter, imaging; reporter expression induced with tamoxifen | inhibition, % at 2 µM | 0.9% of 130,000 active;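 active = inhibition above the mean plus 3 SD, with well images judged a real hit on visual review, cut at about 60% in these data, passing the limit was not always enough; inconclusive = inhibition over the cutoff but images rejected on review; inactive = inhibition not above the cutoff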
# ROMK primary: modulators of human ROMK potassium channel. Tet-inducible ROMK, thallium flux fluorescence; actives lie on both sides. B-score at 10 µM. 2% of 130,000 active. AID 1918. P48048;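 active = signal ratio slope over the read window, or its plate-corrected B-score, at least 3 SD from the plate mean, either direction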;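 also: B-score of the F/F0 ratio slope over 7 to 12 s after thallium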
# An asterisk follows results filed as active; ? = inconclusive; nt = no result given.
SMILES,p97 inhibitor,Lmaj promast,HCT116 bCat-KO,PTEN del growth,Insulin prom inh,ROMK primary
COc1cc2nc(N3CCN(C(=O)c4ccco4)CC3)nc(N)c2cc1OC,6,100*,7,5,23,nt
CC(C)NCC(O)COc1ccc(Br)cc1 (stereo unspecified),3,3,nt,nt,nt,-0.81
COc1cccc(C(=O)/C=C/c2ccc(OCC#N)c(OC)c2)c1,2,100*,3.6*,2.5*,43,nt
Cc1nnc(SCC(=O)NCc2ccc3c(c2)OCO3)n1C,-1,8,nt,nt,42,-0.32
Cc1ccc2cc(CN(CC3CCCO3)C(=O)C(C)C)c(=O)[nH]c2c1 (stereo unspecified),-3,-3,92,99,14,nt
Fc1ccccc1CNC(=S)Nc1cccc(C(F)(F)F)c1,-3,19,85,75,14,nt
O=C(N/N=C/c1sc2ccccc2c1O)c1ccccc1,4,98*,4.0*,3.7*,-6,nt
CC(C)C(NC(=O)C(NC(=O)C1OC2OC(C)(C)OC2C2OC(C)(C)OC12)C(C)C)C(=O)O (stereo unspecified),3,1,nt,nt,nt,1.8
CCOC(=O)N1CCN(CC(O)COCCC23CC4CC(CC(C4)C2)C3)CC1 (stereo unspecified),-9,87*,83,76,4,-0.9
CCc1ccc(NC(=S)NC2CCN(Cc3ccccc3)CC2)cc1,0,96*,43,45,-118,-2.3
COc1ccc(C(=O)N2CCN(c3ccccn3)CC2)cc1[N+](=O)[O-],-2,-4,nt,nt,nt,0.8
COc1ccc(NC(=O)Nc2nc3c(s2)CCCC3)cc1,-1,54*,70,65,48,nt
COc1ccc2c(c1)Sc1ccccc1N2,2,100*,nt,nt,nt,-0.88
Cc1csc(SCC(=O)NC(=O)NC2CCCC2)n1,0,0,nt,nt,nt,0.56
O=c1[nH]c(SCc2ccccc2Cl)nc2c1CCC2,2,29,72,83,-5,nt
CCCCCCCCn1c(=O)c(C(=O)OCC)c(O)c2ccccc21,0,-7,98,104,8,-0.0019
N#CC1=C(N)OC2=C(CCC/C2=C/c2ccoc2)C1c1ccoc1 (stereo unspecified),7,0,99,101,-73,nt
CN1CCN(NC(=O)c2ccc(S(=O)(=O)N3CC4(C)CC3CC(C)(C)C4)cc2)CC1 (stereo unspecified),0,nt,nt,nt,nt,nt
CCCc1cc(=O)[nH]c(SCC(=O)N2CCN(S(=O)(=O)c3ccc(Cl)cc3)CC2)n1,7,67*,92,97,6,0.36
Cc1ccc(-c2nn(-c3ccccc3)cc2/C=N/NC(=O)c2ccc(Br)o2)cc1,-6,44,4.2*,4,23,nt
COC(=O)c1cc(=O)n(Cc2ccc3c(c2)OCO3)c(=Nc2ccc(F)c(Cl)c2)s1,4,100*,2.0*,4,nt,nt
COc1ccc(C(C(=O)NC2CCCC2)N(C(=O)c2ccoc2C)c2ccc(C)cc2)cc1 (stereo unspecified),0,25,60,57,25,nt
CCN1CCN(c2cc(C)c3cc(NC(=S)N4CCN(c5ccccc5)CC4)ccc3n2)CC1,0,100*,nt,nt,-53,-0.86
CCN1CCN(c2ncc3c(n2)CC(c2ccc(OC)c(OC)c2)CC3=O)CC1 (stereo unspecified),-6,99*,55,47,nt,0.092
COc1ccc(C(=O)NNC(=O)CN2CCC(n3nnc4cc(C(F)(F)F)ccc43)CC2)cc1,3,-8,92,92,nt,nt
SMILES,p97 inhibitor,Lmaj promast,HCT116 bCat-KO,PTEN del growth,Insulin prom inh,ROMK primary
Cc1ccc(CNC(=O)COC(=O)Cn2nc(C)c([N+](=O)[O-])c2C)cc1,2,-2,nt,nt,6,-0.39
CCS(=O)(=O)N1CCN(C2CCC(c3ccccc3)CC2)CC1 (stereo unspecified),-1,99*,82,82,nt,-1.2
CCOc1ccc(-c2nnc(NC(=O)c3ccc(OCC(C)C)c(OC)c3)o2)cc1,-10,98*,20,18,nt,0.22
Cc1cc2nc(CCN(C(=S)NCC(C)C)C3CCCC3)[nH]c2cc1C,-4,72*,12,18,4,nt
O=C(O)CCNC(=O)c1ccc(Br)o1,5,-9,100,100,43,nt
COc1ccc(-c2cc(C(=O)NNC(=S)NC(=O)c3c(-c4ccccc4)noc3C)[nH]n2)cc1,6,63*,nt,nt,-376,0.22
CC1CCCC(NC(=O)COC(=O)/C=C/c2ccc(S(=O)(=O)N3CCOCC3)cc2)C1C (stereo unspecified),-2,nt,nt,nt,nt,nt
Cc1ccccc1N(CC(=O)N/N=C/c1ccc(N(C)C)cc1)C(=O)c1ccccc1,2,99*,104,100,3,-1.1
O=C(CCCSc1ccccc1)Nc1nc(-c2ccco2)c(-c2ccco2)s1,-1,75*,80,75,76*,-0.73
COc1cc(/C=C(/C#N)c2nc(-c3cc4ccccc4oc3=O)cs2)cc([N+](=O)[O-])c1O,6,nt,nt,nt,nt,1.7
Cc1cccc(NC(=O)c2ccc([N+](=O)[O-])o2)c1C,-2,97*,nt,nt,-42,-0.6
COc1ccc(/C=N/n2cc(-c3ccc(OC)cc3)nc2N)cc1,5,93*,64,81,8,nt
O=C(COC(=O)c1cc2ccccc2cc1O)Nc1cccnc1Cl,6,63*,86,96,-4,0.4
COCCn1nnnc1C(c1cccs1)N1CCN(c2cccc(C(F)(F)F)c2)CC1 (stereo unspecified),-3,2,83,70,nt,-0.78
COc1ccc(NC(=O)Cn2nnc(-c3ccc(CN4CCOCC4)cc3)n2)c(OC)c1,-7,83*,99,106,nt,-0.98
Cc1ccc(-c2nc3ccccn3c2C=O)cc1,-2,4,nt,nt,nt,-0.64
Cc1cc(C)nc(N(C#N)S(=O)(=O)c2ccccc2)n1,-3,-3,99,90,82*,nt
Cc1ccnc(NC(=O)CCC(=O)N(CC(=O)NC2CCCCC2)CC2CCCO2)c1 (stereo unspecified),-3,-4,100,90,nt,-1
CCOC(=O)c1c(NC(=O)CN(C)C2CCN(C)CC2)sc(C(=O)Nc2ccccc2)c1C,-10,101*,nt,nt,-45,-0.86
CCc1ccc(/C=c2\s/c(=C\C(=O)C(C)(C)C)[nH]c2=O)cc1,-5,39,46,43,-21,-0.29
Nc1nc2ccccc2n1/N=C/c1cccnc1,1,21,94,91,-25,2.2*
CCCC(=O)NCCCc1nc2ccccc2n1CC,-6,1,87,95,nt,nt
CCC(c1nnnn1C1CCCC1)N1CCN(Cc2ccccc2)CC1 (stereo unspecified),-5,81*,90,98,17,-0.73
CC(CCN(C)C)OC(=O)c1ccc(C(C)c2ccccc2)o1 (stereo unspecified),4,100*,99,80,nt,0.25
CC(=O)c1c(C)[nH]c(C(=O)Nc2nc(-c3ccc(Cl)cc3)cs2)c1C,1,11,71,67,33,0.79
Cc1ccc2cc(/C=C(\C#N)C(N)=O)c(N3CCCCC3)nc2c1,0,42,43,27,53,-0.89
N#Cc1cccc(C#N)c1Oc1ccc(S(=O)(=O)Nc2ccc(Cl)cc2)cc1,4,nt,nt,nt,nt,0.84

# Screening results from PubChem.
